The values below come from PubChem BioAssay AID449762 (Southern Research Specialized Biocontainment Screening …, 2010).

Screen size: about 330,000 compounds; about 1,900 (0.58%) were called active. Another 4% or so got no clear call; they are omitted. The list is a sample of the results. Entries with a potency or affinity are not part of this list. Unmarked numbers belong to inactive results. Cut-off read from the data, not from the text of the source: inconclusive = inhibition above about 70% without an active follow-up result; inactive = below that.

The nature of this assay: M. tuberculosis growth inhibition, HTS (AID 449762).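 Note: bacterial growth assessed after seven days of incubation.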 The settings on record: M. tuberculosis H37Rv growth inhibition, 7H9 media; at 25 µM; active compounds read high.
For `Cc1c(/C=N\NC(=O)c2c[nH]c3ccccc23)cnn1C`, the inhibition is 6.8%.

As for `COc1ccccc1NC(=S)N1CCN(C(=O)C2CCCO2)CC1` (configuration not stated), the inhibition was 4.95%.

With `COC(=O)c1c(NC(=O)CC2SC(N)=NC2=O)sc2c1CCCC2` (configuration not stated), the inhibition was -10.2%.

Consider `COC(=O)c1c(NC(=O)CC2SC(N)=NC2=O)sc2c1CCC(C)C2` (configuration not stated), for which the inhibition was -3.66%.

As to `COc1ccc(C(=O)c2c(-c3ccc(OC)cc3)oc3ccc(-c4ccc(OC)nc4)cc23)cc1`, the inhibition is 64.6%.

Take `CCCC12CN3CC(CCC)(CN(C1)C3c1ccco1)C2=O` (configuration not stated): the inhibition was -6.51%.

Turning to `CCCC12CN3CC(C)(CN(C1)C3c1ccco1)C2=O` (configuration not stated), the inhibition was -1.36%.

With `Cc1ccccc1C(=O)Nc1c(C(=O)N(CCN(C)C)Cc2ccco2)oc2ccccc12`, the inhibition was 13.6%.

Regarding `CN(C)CCN(Cc1ccco1)C(=O)c1oc2ccccc2c1NC(=O)COc1ccccc1`, the inhibition was 13.6%.

Take `CN(C(=O)CSc1nnc(-c2ccncc2)n1-c1ccccc1)C1CCS(=O)(=O)C1` (configuration not stated): the inhibition was -8.96%.

Turning to `O=C(NC1CCCCCC1)c1cccc(COCC(F)(F)F)c1`, the inhibition is -0.72%.

Turning to `C/C(=N\NC(=S)NCc1ccccc1)c1ccccc1F`, the inhibition was -2.93%.

As to `C/C(=N\NC(=S)NCCc1ccccc1)c1ccc(O)cc1O`, the inhibition is 3.81%.

As to `Cc1noc(C)c1S(=O)(=O)Nc1ccc(C(=O)N2CCC(C)CC2)cc1`, the inhibition was 8.59%.

On to `Cc1ccc(N2CC(C(=O)N3CCC(C(=O)Nc4nnc(C(C)(C)C)s4)CC3)CC2=O)cc1` (configuration not stated), for which the inhibition was 4.69%.

As to `OCC1(Cc2ccc(Cl)cc2)CCN(CCCc2ccccc2)CC1`, the inhibition is 39.2%.

As for `COc1cnc(-c2ccccn2)nc1Oc1ccc(Cl)cc1`, the inhibition is 2.17%.

For `COc1cnc(-c2ccccc2)nc1Oc1ccc(Cl)cc1C`, the inhibition was 3.24%.

As for `Cc1cc(C)cc(OCC(=O)N2Cc3ccccc3CC2C(=O)O)c1` (configuration not stated), the inhibition is 10.5%.

Turning to `CC(CC(=O)Nc1ccc(-c2ccno2)cc1)n1cccn1` (configuration not stated), the inhibition was 21.4%.

On to `Cc1ccc(CNC(=O)COC(=O)c2cc(=O)[nH]c3ccccc23)cc1`, for which the inhibition was 6.93%.

Regarding `N#Cc1ccccc1/C=N/Nc1nc(-c2ccccc2)c2cc(Br)ccc2n1`, the inhibition is 6.43%.

As for `N#Cc1ccccc1/C=N/Nc1nc(-c2ccccc2)c2cc(Cl)ccc2n1`, the inhibition was -2.26%.

As to `COCCNC(=S)Nc1ccc2nc(N3CCOCC3)cc(C)c2c1`, the inhibition is -5.25%.

For `O=C(COC(=O)CNC(=O)c1ccc(Cl)c([N+](=O)[O-])c1)NCC1CCCO1` (configuration not stated), the inhibition was -15.8%.

Regarding `Cc1cc(NCCC(C)C)n2nc(C)c(-c3ccccc3)c2n1`, the inhibition was 67.4%.

Take `Cc1nn2c(N3CCCC3)cc(C(C)C)nc2c1-c1ccccc1`: the inhibition is 2.45%.

A word on the inhibition: it is the relative decrease from the control value, in per cent.
